# Reference: PubChem BioAssay (NCATS)
# Results filed as inconclusive are left out. Activity calls are given as the source filed them. Unless noted, the call rests on the fitted dose curve; in most records, active means well fitted curve in the direction sought with a large enough effect; inconclusive means small, poorly fitted or top-dose-only effect, or another doubt; inactive means no such curve, though single readings can be large; an effect the other way counts as inactive or inconclusive.
# How the values were obtained:
# [1] = Primary qHTS for inhibitors of nuclear receptor binding SET domain protein 2 (NSD2) in an isogenic RCH-ACV NSD2 p.E1099K mutant (9B) (AID 1645876); further: nearly all actives have a fitted effect of over 70% in size; further: potency means the concentration at half of the fitted maximal effect
# [2] = Primary qHTS for inhibitors of nuclear receptor binding SET domain protein 2 (NSD2) in an RCH-ACV wild type WT cells (2C) (AID 1645877); further: nearly all actives have a fitted effect of over 70% in size; further: potency means the concentration at half of the fitted maximal effect
# [3] = target: Glutathione peroxidase 1 (Homo sapiens) (UniProt P07203); experiment: Primary qHTS Assay for Inhibitors of Recombinant Selenoprotein Glutathione Peroxidase 1 (GPX1) (AID 1845191); further: nearly all actives have a fitted effect of over 65% in size
# Summary of the method: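 GR-coupled readout: NADPH consumption tracked by fluorescence, ex 340/em 450 nm, at t=0 and after 15 min at RT. Final mix 10 nM GPX1, 1 mM GSH, 0.5 mM CHP, 0.5 mM NADPH, 100 nM GR, 0.01% BSA, following 30 min enzyme–compound preincubation.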
# [4] = target: Phospholipid hydroperoxide glutathione peroxidase GPX4 (Homo sapiens) (UniProt P36969); experiment: Primary qHTS Assay for Inhibitors of Recombinant Selenoprotein Glutathione Peroxidase 4 (GPX4) (AID 1845192); further: nearly all actives have a fitted effect of over 65% in size; further: potency means the concentration at half of the fitted maximal effect
# Summary of the method: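 Steps: GPX4 plus compound, 30 min RT; add GR/GSH/NADPH master mix; start with cumene hydroperoxide; read 340/450 nm fluorescence at 0 and 15 min. Finals were 200 nM GPX4, 1 mM GSH, 0.5 mM CHP, 0.5 mM NADPH, 100 nM GR.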
# [5] = qHTS drug screen for cell cycle checkpoint inhibitors in PARPi-resistant BRCA-mutant ovarian cancer cell lines. (AID 1963452; calls by dose curve); settings: PEO1/OlaR viability, CellTiter-Glo luminescence, 96 h, stronger effect = lower value
# Summary of the method: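 PEO1, PEO4 and PEO1/OlaR ovarian cancer cells, 600 per well, exposed 96 h at 37C to a dilution series. Viability read by CellTiter-Glo luminescence, normalized to DMSO and empty wells; activity summarized as Z-AUC.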
# [6] = target: Rap guanine nucleotide exchange factor 3 (Homo sapiens) (UniProt O95398); experiment: Confirmatory qHTS for antagonist of cAMP-regulated guanine nucleotide exchange factor 3 (EPAC1) (AID 1645880); further: nearly all actives have a fitted effect of over 55% in size; further: potency means the concentration at half of the fitted maximal effect
# Summary of the method: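 Released BODIPY-GDP fluoresces less than Rap1-bound BODIPY-GDP; the signal is followed at 480/540 nm at 5-min intervals over 30 min, after 5 min at room temperature. Reactions contain 100 nM EPAC1, 250 nM RAP1B-BODIPY-GDP and 50 uM GDP; results are normalized to ATA and DMSO.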
# [7] = target: Rap guanine nucleotide exchange factor 3 (Homo sapiens) (UniProt O95398); experiment: Confirmatory qHTS for agonist of cAMP-regulated guanine nucleotide exchange factor 3 (EPAC1) (AID 1645881);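 further: EPAC1 catalysed release of BODIPY-GDP from Rap1B seen as fluorescence loss; 100% = effect of cAMP agonist control; nearly all actives have a fitted effect of over 75% in size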
# [8] = target: Rap guanine nucleotide exchange factor 4 (Homo sapiens) (UniProt Q8WZA2); experiment: Confirmatory qHTS for agonist of cAMP-regulated guanine nucleotide exchange factor 4 (EPAC2) (AID 1645884);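 further: nucleotide exchange releases bodipy-GDP from Rap1 and this lowers its fluorescence; on the % scale 0 is the no-effect control and ±100 the full control effect; nearly all actives have a fitted effect of over 65% in size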
# [9] = NCATS anti-infectives library activity on HEK293 viability as a counter-qHTS vs the C. elegans viability qHTS (AID 1745854);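 further: HEK293 cells exposed to compounds for 24 hr before the viability read; on the % scale 0 is the no-effect control and ±100 the full control effect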
# Summary of the method: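 Counter-screen for cytotoxicity: HEK293, 24 hr, 37C, compounds up to 41.7 uM final (a dilution series, 1:5). Readout CellTiter-Glo luminescence, 10 min RT. Digitonin control, 83.3 uM final.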
# [10] = measured here: PEO1 parental Z-AUC
# Rap guanine nucleotide exchange factor 3 (Homo sapiens), sequence (O95398 whole entry, looked up): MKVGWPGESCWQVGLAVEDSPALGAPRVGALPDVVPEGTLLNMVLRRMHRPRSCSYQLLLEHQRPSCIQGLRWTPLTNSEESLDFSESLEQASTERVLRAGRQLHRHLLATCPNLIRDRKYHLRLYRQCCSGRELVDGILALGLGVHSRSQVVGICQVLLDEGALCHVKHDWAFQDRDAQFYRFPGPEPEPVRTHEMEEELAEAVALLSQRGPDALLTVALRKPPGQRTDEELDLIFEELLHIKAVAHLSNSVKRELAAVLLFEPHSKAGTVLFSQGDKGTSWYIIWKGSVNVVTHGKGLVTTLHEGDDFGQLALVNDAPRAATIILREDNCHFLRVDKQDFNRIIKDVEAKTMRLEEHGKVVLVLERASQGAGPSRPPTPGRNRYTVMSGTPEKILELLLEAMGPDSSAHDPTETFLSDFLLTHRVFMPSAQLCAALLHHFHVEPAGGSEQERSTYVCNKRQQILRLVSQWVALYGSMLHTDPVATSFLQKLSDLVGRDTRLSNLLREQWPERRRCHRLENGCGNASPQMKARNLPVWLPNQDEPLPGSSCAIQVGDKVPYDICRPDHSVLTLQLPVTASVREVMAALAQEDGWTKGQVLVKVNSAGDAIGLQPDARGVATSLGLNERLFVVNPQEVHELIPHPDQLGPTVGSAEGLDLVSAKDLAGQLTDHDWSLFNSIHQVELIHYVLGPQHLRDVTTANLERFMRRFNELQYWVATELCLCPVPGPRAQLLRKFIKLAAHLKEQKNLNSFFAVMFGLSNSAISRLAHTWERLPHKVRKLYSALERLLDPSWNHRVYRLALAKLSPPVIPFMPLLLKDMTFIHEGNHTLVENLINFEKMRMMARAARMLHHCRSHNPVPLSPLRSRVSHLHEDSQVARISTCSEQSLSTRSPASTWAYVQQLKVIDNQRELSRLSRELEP
# Phospholipid hydroperoxide glutathione peroxidase GPX4 (Homo sapiens), sequence (P36969 whole entry, looked up): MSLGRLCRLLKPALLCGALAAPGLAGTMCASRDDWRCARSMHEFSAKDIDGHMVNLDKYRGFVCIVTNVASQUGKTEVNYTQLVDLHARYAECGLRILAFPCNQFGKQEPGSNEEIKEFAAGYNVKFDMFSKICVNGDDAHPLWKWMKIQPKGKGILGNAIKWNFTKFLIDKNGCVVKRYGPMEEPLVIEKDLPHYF
# Glutathione peroxidase 1 (Homo sapiens), sequence (P07203 whole entry, looked up): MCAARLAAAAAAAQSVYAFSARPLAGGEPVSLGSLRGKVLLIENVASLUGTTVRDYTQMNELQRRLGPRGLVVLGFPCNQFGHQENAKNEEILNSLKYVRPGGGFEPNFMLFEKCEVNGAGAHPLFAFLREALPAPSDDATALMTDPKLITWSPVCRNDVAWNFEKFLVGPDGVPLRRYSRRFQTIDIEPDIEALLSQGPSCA
# Rap guanine nucleotide exchange factor 4 (Homo sapiens), sequence (Q8WZA2 whole entry, looked up): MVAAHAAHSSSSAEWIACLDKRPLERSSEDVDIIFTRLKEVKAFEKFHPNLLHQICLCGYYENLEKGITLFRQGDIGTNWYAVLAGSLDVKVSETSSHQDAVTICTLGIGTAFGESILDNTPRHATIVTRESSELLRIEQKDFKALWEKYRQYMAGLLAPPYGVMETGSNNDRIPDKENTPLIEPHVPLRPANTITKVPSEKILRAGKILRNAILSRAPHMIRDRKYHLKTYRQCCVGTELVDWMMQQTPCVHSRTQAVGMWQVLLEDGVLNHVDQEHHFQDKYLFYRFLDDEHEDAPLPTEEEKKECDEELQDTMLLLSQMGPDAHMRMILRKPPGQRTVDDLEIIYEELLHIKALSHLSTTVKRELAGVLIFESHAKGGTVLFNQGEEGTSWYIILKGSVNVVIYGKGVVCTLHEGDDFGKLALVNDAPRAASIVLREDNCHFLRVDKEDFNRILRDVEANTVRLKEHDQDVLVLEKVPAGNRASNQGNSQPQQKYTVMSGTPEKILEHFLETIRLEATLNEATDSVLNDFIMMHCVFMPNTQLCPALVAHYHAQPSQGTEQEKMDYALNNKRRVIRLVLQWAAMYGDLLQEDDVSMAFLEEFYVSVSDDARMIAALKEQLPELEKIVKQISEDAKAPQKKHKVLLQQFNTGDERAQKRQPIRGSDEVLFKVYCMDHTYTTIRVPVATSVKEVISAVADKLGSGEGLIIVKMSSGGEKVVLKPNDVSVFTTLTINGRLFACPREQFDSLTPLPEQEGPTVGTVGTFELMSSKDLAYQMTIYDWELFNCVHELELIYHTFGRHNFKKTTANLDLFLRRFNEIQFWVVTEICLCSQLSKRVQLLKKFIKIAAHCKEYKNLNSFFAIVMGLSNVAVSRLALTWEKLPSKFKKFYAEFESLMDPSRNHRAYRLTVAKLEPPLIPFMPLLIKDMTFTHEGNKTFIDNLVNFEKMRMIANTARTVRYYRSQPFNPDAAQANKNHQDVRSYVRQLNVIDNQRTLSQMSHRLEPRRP
compound,measurement,setting,value
Cc1cc(OCCCc2c3n(c4c(-c5c(C)nn(C)c5C)c(Cl)ccc24)[C@H](C)CN(c2cn(C)c4ccc(C(=O)O)cc24)C3=O)cc(C)c1Cl,Potency,[1],4.68 µM (active)
same,Potency,[2],2.09 µM (active)
same,Potency,[3],inactive
same,Potency,[4],3.21 µM (active)
same,Z-AUC,[5],1.46 (inactive)
same,Z-AUC,[5]; [10],0.906
same,Z-AUC,[5]; measured here: PEO4 Z-AUC,1.25
CC(C)(C)C[C@H]1N[C@@H](C(=O)NC2CCC(O)CC2)[C@H](c2cccc(Cl)c2F)[C@@]12C(=O)Nc1cc(Cl)ccc12 (some centres not stated),Potency,[1],1.48 µM (active)
same,Potency,[2],0.468 µM (active)
same,Potency,[3],inactive
same,Potency,[4],inactive
same,Z-AUC,[5],-0.139 (inactive)
same,Z-AUC,[5]; [10],0.559
same,Z-AUC,[5]; measured here: PEO4 Z-AUC,0.282
C[C@]1(C(=O)N(CCCC(=O)O)Cc2cccc(Cl)c2)CCN1C(=O)c1csc2ccccc12,Potency,[1],inactive
same,Potency,[2],inactive
same,Potency,[3],inactive
same,Potency,[4],inactive
same,Z-AUC,[5],0.897 (inactive)
same,Z-AUC,[5]; [10],0.571
same,Z-AUC,[5]; measured here: PEO4 Z-AUC,0.835
CCN(C)S(=O)(=O)Nc1ccc(F)c(C(=O)c2c[nH]c3ncc(-c4cnc(C5CC5)nc4)cc23)c1F,Potency,[1],8.33 µM (active)
same,Potency,[2],7.42 µM (active)
same,Potency,[3],inactive
same,Z-AUC,[5],0.933 (inactive)
same,Z-AUC,[5]; [10],0.554
same,Z-AUC,[5]; measured here: PEO4 Z-AUC,0.574
C=CC(=O)Nc1cccc(Oc2nc(Nc3ccc(N4CCN(C)CC4)cc3)nc3ccsc23)c1,Potency,[1],3.32 µM (active)
same,Potency,[2],3.32 µM (active)
same,Potency,[3],inactive
same,Potency,[4],inactive
same,Z-AUC,[5],-0.291 (inactive)
same,Z-AUC,[5]; [10],-0.486
same,Z-AUC,[5]; measured here: PEO4 Z-AUC,-0.146
N#Cc1cc2cc(CN3CCC(Nc4ncnc5sc(CC(F)(F)F)cc45)CC3)c(O)cc2n1Cc1cn[nH]c1,Potency,[1],13.2 µM (active)
same,Potency,[2],11.8 µM (active)
same,Potency,[3],inactive
same,Potency,[4],inactive
same,Z-AUC,[5],-1.24 (inactive)
same,Z-AUC,[5]; [10],-1.35
same,Z-AUC,[5]; measured here: PEO4 Z-AUC,-1.55
C=C1C(=O)OC2/C=C(/C)CC/C=C(/C)CCC12 (configuration not stated),Potency,[1],11.8 µM (active)
same,Potency,[2],8.33 µM (active)
same,Potency,[3],inactive
same,Potency,[4],inactive
same,Z-AUC,[5],1.69 (inactive)
same,Z-AUC,[5]; [10],1.29
same,Z-AUC,[5]; measured here: PEO4 Z-AUC,1.11
Nc1nc2cc(-c3ccc4ncc(C(=O)N5CCOCC5)n4c3)ccc2o1,Potency,[1],8.33 µM (active)
same,Potency,[2],9.34 µM (active)
same,Potency,[3],inactive
same,Potency,[4],inactive
same,Z-AUC,[5],1.25 (inactive)
same,Z-AUC,[5]; [10],0.336
same,Z-AUC,[5]; measured here: PEO4 Z-AUC,0.353
c1ccc2c(-c3cnn4cc(-c5ccc(OCCN6CCOCC6)cc5)cnc34)ccnc2c1,Potency,[1],3.62 µM (active)
same,Potency,[2],3.23 µM (active)
same,Potency,[3],inactive
same,Potency,[4],inactive
same,Z-AUC,[5],-1.41 (inactive)
same,Z-AUC,[5]; [10],-1.08
same,Z-AUC,[5]; measured here: PEO4 Z-AUC,-0.99
Cc1cccc(N(C(=O)c2csnn2)C(C(=O)NCc2ccccc2)c2cccs2)c1 (configuration not stated),Potency,[6],inactive
same,Potency,[7],inactive
same,Potency,[8],inactive
CCc1ccc2nc(Nc3cc(Cc4ccccc4)nc(NC4CCC(O)CC4)n3)sc2c1 (configuration not stated),Potency,[2],23.5 µM (active)
same,Potency,[3],inactive
same,Z-AUC,[5],-0.86 (inactive)
same,Z-AUC,[5]; [10],-0.737
same,Z-AUC,[5]; measured here: PEO4 Z-AUC,-0.703
Cc1c(CN2CCC(Nc3ncnc4sc(CC(F)(F)F)cc34)CC2)ccc2c1cc(C#N)n2Cc1cn[nH]c1,Potency,[2],3.32 µM (active)
same,Potency,[3],inactive
same,Potency,[4],inactive
same,Z-AUC,[5],-0.417 (inactive)
same,Z-AUC,[5]; [10],-0.643
same,Z-AUC,[5]; measured here: PEO4 Z-AUC,-0.075
CN1CCN(CCCNc2ncc(Cl)c(-c3cc4c(C(=O)NC5CC5)cccc4s3)n2)CC1,Potency,[2],23.5 µM (active)
same,Potency,[3],inactive
same,Z-AUC,[5],-0.322 (inactive)
same,Z-AUC,[5]; [10],-0.452
same,Z-AUC,[5]; measured here: PEO4 Z-AUC,-0.0901
CC1(C)OCCn2c1nc1c(N3CCOCC3)nc(-c3cnc(N)nc3)nc12,Potency,[1],0.332 µM (active)
same,Potency,[3],inactive
same,Potency,[4],inactive
same,Z-AUC,[5],-0.953 (inactive)
same,Z-AUC,[5]; [10],-0.219
same,Z-AUC,[5]; measured here: PEO4 Z-AUC,-0.151
Nc1cc(N)cc(N)c1,Potency,[6],28 µM (active)
NC(=O)c1cc(F)cc2c1C(=O)N(C1CCN(C3CCC(F)(F)CC3)CC1)C2,Potency,[1],inactive
same,outcome,[9],inactive
same,Potency,[3],inactive
same,Potency,[4],inactive
same,Z-AUC,[5],-0.257 (inactive)
same,Z-AUC,[5]; [10],-0.805
same,Z-AUC,[5]; measured here: PEO4 Z-AUC,-0.459
O=C(O/N=C1\c2ccccc2-c2nc3ccccc3nc21)c1ccco1,Potency,[1],18.4 µM (active)
same,Potency,[3],inactive
C[C@H]1C[C@@H](n2c(Nc3ccc(OC(F)(F)F)cc3)nc3cc(CCC(=O)O)ccc32)CC(C)(C)C1,Potency,[1],inactive
same,Potency,[3],inactive
same,Potency,[4],2.55 µM (active)
same,Z-AUC,[5],0.184 (inactive)
same,Z-AUC,[5]; [10],0.953
same,Z-AUC,[5]; measured here: PEO4 Z-AUC,0.855
CCC[C@H](NC(=O)[C@@H]1[C@H]2CCC[C@H]2CN1C(=O)[C@@H](NC(=O)[C@@H](NC(=O)c1cnccn1)C1CCCCC1)C(C)(C)C)C(=O)C(=O)NC1CC1,Potency,[2],5.9 µM (active)
same,outcome,[9],inactive
same,Potency,[3],inactive
same,Potency,[4],inactive
same,Z-AUC,[5],1.49 (inactive)
same,Z-AUC,[5]; [10],0.769
same,Z-AUC,[5]; measured here: PEO4 Z-AUC,0.725
COc1ccc(C(=O)c2ccc(OC)cc2OC)cc1,Potency,[6],inactive
same,Potency,[7],inactive
CC1COc2ccccc2N1S(=O)(=O)c1cc(Cl)ccc1Cl (configuration not stated),Potency,[6],inactive
same,Potency,[7],inactive
COc1ccc(SC[C@H](Cc2ccccc2)N2CC[C@@H](C)CCC2=O)cc1,Potency,[6],inactive
Cc1cc(O[C@@H](CCC(F)(F)F)c2ccc(C(=O)NCCC(=O)O)cc2)cc(C)c1-c1ccc(C(C)(C)C)cc1,Potency,[2],inactive
same,Potency,[3],inactive
same,Z-AUC,[5],0.000666 (inactive)
same,Z-AUC,[5]; [10],0.0877
same,Z-AUC,[5]; measured here: PEO4 Z-AUC,-0.261
CCn1c(-c2nonc2N)nc2cncc(C(=O)N3CC[C@H](N)C3)c21,Potency,[1],10.3 µM (active)
same,Potency,[3],inactive
Cn1cc(C2=C(c3cn(C)c4cc([N+](=O)[O-])ccc34)C(=O)NC2=O)c2ccccc21,Potency,[1],0.525 µM (active)
same,Potency,[2],0.417 µM (active)
same,Z-AUC,[5],-0.69 (inactive)
same,Z-AUC,[5]; [10],-0.95
same,Z-AUC,[5]; measured here: PEO4 Z-AUC,-1.21
